Data on 40 molecules can be found in PubChem BioAssay (NCI).

About 83,000 compounds went through this panel and 20% of them were active in at least one assay; those are over-represented in the sample as a whole.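 Growth was measured after 48 h exposure to one concentration of compound in 96-well plates. Values under 10 count as active.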 Values without a mark were called inactive. The source made the active and inactive calls.

The test system of this assay is PC-3 prostate. The experiment in a line: NCI-60 one-dose screen, 48 h (100 = growth as untreated, 0 = no growth, -100 = all killed). The settings on record: 10 µM unless noted. The procedure: Growth inhibition of the PC-3 human tumor cell line is measured as a screen for anti-cancer activity. Cells are grown in 96 well plates and exposed to the test compound for 48 hours. Compounds are tested at a single concentration, which is 10^-5 M for most compounds. The reported endpoint is percent growth (GI% or GIPRCNT), where numbers from 0 - 100% represent growth inhibition, and numbers from -100% - 0 represent cell death. For example, a value of 40 represents 60% growth inhibition. A value of 0 means no net growth occurred over the course of the experiment. A value of -40 indicates 40% of cells at the beginning of the experiment died by the end of the experiment. A value of -100 means all cells are dead at the end of the experiment.
NCI-60 Human Tumor Cell Lines Screen was performed using the standard one-dose NCI protocol, which is described in more detail at https://dtp.cancer.gov/discovery_development/nci-60/default.htm.
Compounds with GIPRCNT values below 10 were considered active. Activity score was based on GIPRCNT using the following formula: […]
Score is 0 for GIPRCNT values of 100 or above, 50 for GIPRCNT values of 0, and 100 for GIPRCNT values of -100.
`CCN(CC)Cc1cc(Nc2nc(NC3CCC(N(C)C)CC3)c3ccccc3n2)ccc1OC` (stereo not given): the growth was 62.6%.
Next, `CC(=O)c1c(C)nc(-c2cc(C)cc(Cl)c2)nc1-c1cccc(Oc2ccccc2)c1`: 53.4%; `CN1CCN(Cc2ccc(NC(=O)c3ccc(C#N)c(C#Cc4cnc(N)c5ncccc45)c3)cc2C(F)(F)F)CC1`: 81.1%; `CCN(CC)Cc1cc(Nc2ccnc3cc(Cl)ccc23)cc(-c2ccc(Cl)cc2)c1O`: 25.2%.
Turning to `CC1CN(CCCOC(=O)Nc2ccc(Cl)cc2)CCN1C(C)(C)C` (stereo not given), the growth was 90%.
The value for `O=c1c2sc3ccccc3c2nnn1-c1ccc(F)c(Cl)c1` was 54.8%; that for `Cc1nc2n[nH]c(N)c2nc1C` was 102%; that for `COc1cc2c(cc1OC)C(=O)OC2` was 125%.
For `Cc1n(Cc2ccc3ccccc3n2)cc[n+]1Cc1ccc2ccccc2c1`, the growth was 10.4%.
Next, `COCCOCCOCc1n(Cc2ccc3ccccc3n2)c2ccccc2[n+]1Cc1ccc2ccccc2c1`: 5.71% (active); `CNC(=O)c1cc(Oc2ccc(NC(=O)c3[nH]c(SC)nc3-c3ccc(F)cc3)cc2)ccn1`: 33.2%; `Fc1[nH]nc2ccc([C@@H]3Nc4ccc5[nH]ncc5c4[C@H]4C5CCC(C5)[C@@H]34)cc12` (stereo not given in full): 27.8%.
As to `COc1ccc(C2CC(c3ccc(Nc4ccnc5cc(Cl)ccc45)cc3)=NN2c2ccccc2)cc1` (stereo not given), the growth is 78%.
For the molecule `Cc1[nH]nc2ccc3nc(-c4ccc5[nH]ncc5c4)c4c(c3c12)CCCC4`, the growth is 26.5%.
`COc1ccc(/C=c2\c(=O)n(-c3ccccc3)c3nn4c(=O)c(=O)[nH]nc4n23)cc1`: the growth is 102%.
For `COc1ccc(Nc2ncnc3c2sc2nc(C)cc(C)c23)cc1`, the growth was 92.7%.
Regarding `O=C(NO)c1ccc(NCc2csc3ccccc23)cc1`, the growth was 52.4%.
`O=C(O)Cn1ccc2ccccc21`: the growth is 101%.
Next, `CCc1ccc(Nc2ncnc3c2cnn3-c2cccc(Br)c2)cc1`: 94.9%; `CC(C)N1CCN(c2ccncc2S(=O)(=O)N2CCN(C)CC2)CC1`: 114%; `FC(F)(F)c1ccc(/C=N/Nc2nnc3n2N=C(c2ccc(Cl)cc2)CS3)cc1`: 53.1%.
In the case of `O=C(C(Br)C(Br)c1ccccc1)C(Br)C(Br)c1ccccc1` (stereo not given), the growth was -31.2% (active).
In the case of `COc1cccc(OCC(O)CN2CCN(c3ccccc3)CC2)c1` (stereo not given), the growth is 109%.
Take `COc1cc(Cn2c(-c3ccccc3)cc3c2-c2oncc2CC3)cc(OC)c1OC`: the growth is 20.6%.
The value for `COc1ccc(/C(=C\c2cc(OC)c(OC)c(OC)c2)C(=O)N2CCNCC2)cc1` was 90.7%.
Regarding `O=C1CC2(O)CSc3nc(=O)cc(n32)N1` (stereo not given), the growth is 93.9%.
As to `COc1cc2nccc(Oc3ccc(NC(=O)C4(C(=O)Nc5c(F)cc(F)cc5F)CC4)cc3)c2cc1Oc1ccc(N)cn1`, the growth was 51.5%.
Next, `CC(=O)c1cc(C(=O)c2ccc3c(c2)Sc2ccccc2N3)c2c(C)cccn12`: 26.8%.
As to `O=C(Nc1ccccc1)C(CCCCN1C(=O)c2ccccc2C1=O)N1C(=O)c2ccccc2C1=O` (stereo not given), the growth was 98.5%.
`CCCCn1c(C)nc2ccc(Nc3nc(Cl)nc4nc[nH]c34)cc21`: the growth was 36.3%.
In the case of `O=C(Nc1ccc(Br)cc1)Nc1ccccc1Cl`, the growth was 83.9%.
In the case of `CCCc1cc2c(cc1CN(Cc1cc3c(cc1CCC)OCO3)C(=N)OCC)OCO2`, the growth was 59.3%.
Turning to `Cc1cc(Cl)c2ccc(N(C)C)cc2n1`, the growth is 101%.
For the molecule `COC(=O)c1cc(Cl)cc([N+](=O)[O-])c1O`, the growth is 97.3%.
Consider `CC(=O)N1N=C(c2ccc(C)cc2)CC1c1cn(-c2ccccc2)nc1-c1cccc(Nc2ccnc3cc(Cl)ccc23)c1` (stereo not given), for which the growth is 99.8%.
For `CCOC(=O)c1ccc(NCCC(=O)O)cc1`, the growth was 91.7%.
Next, `Cc1c(O)c(=O)n(-c2ccccc2)n1C`: 92%; `CC(=O)OC1Oc2ccccc2-c2oc3nc(=N)n(C)c-3cc21` (stereo not given): 97.4%.
As to `CC(C)c1[nH]ncc1-c1nc2ccc3[nH]ncc3c2c2c1CCCC2`, the growth was 44.2%.
On to `COc1ccc(Sc2[nH]c(C=O)c3ccccc23)cc1`, for which the growth was 45%.
